NS1 inh: inhibitors of influenza NS1 protein function | Potency, µM (top dose mostly 46.1 µM), without a hit: at the highest dose activity, positive = more growth | hit rate 0.4% among 270,000 | AID 2326; calls by dose curve; further: potency means the concentration at half of the fitted maximal effect; actives are rising curves; nearly all actives have a fitted effect of over 50% in size
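Read-out: OD600 growth recovery of NS1-expressing budding yeast. Cells grown overnight at 30C in -URA glucose medium, washed, resuspended and diluted 1:100 in 2% galactose assay medium, pH 6.0. Same strain lacking NS1 served as positive control.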
Cruzain inh noDet: blocks cruzain activity in detergent-free assay. purified cruzain, Z-FR-AMC fluorescence, no detergent. Potency, µM, inactives show max response, negative = inhibition, actives largely listed as inhibitors. AID 1476. hit rate 2.3% among 200,000;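 further: potency means the concentration at half of the fitted maximal effect; plate controls were enzyme without inhibitor for no effect and buffer without enzyme for full effect; nearly all actives have a fitted effect of over 40% in size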
Target sequence (P25779 123-467 limits assumed): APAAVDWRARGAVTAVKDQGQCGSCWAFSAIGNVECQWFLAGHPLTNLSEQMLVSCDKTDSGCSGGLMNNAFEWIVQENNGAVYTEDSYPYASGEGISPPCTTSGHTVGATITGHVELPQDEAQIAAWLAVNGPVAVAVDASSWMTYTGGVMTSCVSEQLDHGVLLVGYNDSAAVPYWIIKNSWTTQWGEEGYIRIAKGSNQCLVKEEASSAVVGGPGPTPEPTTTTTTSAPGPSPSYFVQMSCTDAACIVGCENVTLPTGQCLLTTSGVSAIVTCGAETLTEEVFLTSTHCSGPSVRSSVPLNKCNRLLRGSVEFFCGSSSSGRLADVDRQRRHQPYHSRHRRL
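Detergent-free condition (0.00005% Triton X-100) in acetate buffer pH 5.5 with DTT. 1.5 nM enzyme and compound were pre-mixed 15 min, then 2 uM Z-FR-AMC substrate added; reaction progress from fluorescence change between first and third reads (60 s).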
Cruzain Triton: cruzain (T. cruzi) inhibition with detergent. P25779. purified cruzain, Z-FR-AMC fluorescence, 0.01% Triton. Potency, µM, without a hit: max response, negative = inhibition, most hits filed as inhibitors. hit rate 0.43% among 200,000. AID 1478;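 further: potency means the concentration at half of the fitted maximal effect; plate controls were neutral wells for no effect and buffer without enzyme for full effect; nearly all actives have a fitted effect of over 40% in size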
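Sodium acetate buffer (100 mM, pH 5.5) containing 5 mM DTT and 0.01% Triton X-100 hosted 1.5 nM cruzain and test compound for 15 min at room temperature. Cleavage of 2 uM Z-FR-AMC was then tracked by fluorescence.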
Flu NS1 inh: validation of influenza NS1 protein function inhibitors | shares compounds with NS1 inh | influenza NS1 function cell assay, 15-point titration | activity change, negative = inhibition, % at 32.9 µM | 1,400 tested, under 10 active; calls by dose curve; further: 0% is about no effect
PR8 titer: influenza virus titer reduction, NS1 project; shares compounds with NS1 inh; MDCK infected influenza A/PR/8/34, virus titer TCID50; active compounds read low; virus titer (log TCID50), log10 TCID50 at 5 µM; hit rate 30% among 95; AID 504647; call rule not given here
Active calls of the source: *. This is one part of a sample in which hits are shown more often than they occur. Unless noted, the call rests on the fitted dose curve; in most records, active means well fitted curve in the direction sought with a large enough effect; inconclusive means small, poorly fitted or top-dose-only effect, or another doubt; inactive means no such curve, though single readings can be large; an effect the other way counts as inactive or inconclusive.

For CCCCCCSc1nc(N)c2c3c(sc2n1)CCCC3C (configuration not stated) the results were Cruzain inh noDet -26% and Cruzain Triton -5%.
CCOc1ccc(C(=O)Nc2ccc(-n3nncc3-c3ccccc3)cc2)cc1OCC was read as Cruzain inh noDet 16% and Cruzain Triton -5%.
C=C(C(C)=O)C(O)c1cccc(Br)c1 (configuration not stated) was read as Cruzain inh noDet 4% and Cruzain Triton 5%.
Screening Cc1ccc(NC(=O)C2CC(=O)N/C(=N/N=C/c3ccco3)S2)cc1 (configuration not stated) returned NS1 inh -3%, Cruzain inh noDet inconclusive and Cruzain Triton -2%.
For CC1CN(c2oc(Cc3cccc4ccccc34)nc2C#N)CC(C)O1 (configuration not stated) the results were NS1 inh -76%, Cruzain inh noDet inconclusive and Cruzain Triton -5%.
Cc1cc(C(=O)COC(=O)c2ccc(N)c([N+](=O)[O-])c2)c(C)n1Cc1ccc2c(c1)OCO2 was read as NS1 inh -1%.
Screening CCOc1cc(/C=C(/C#N)c2nc3ccccc3[nH]2)ccc1Oc1ccc([N+](=O)[O-])cn1 returned NS1 inh 9%, Cruzain inh noDet -8% and Cruzain Triton -4%.
For COc1ccc(C(=O)Nc2ccc3c(c2)CCCN3S(=O)(=O)c2ccc(C)cc2)c(OC)c1 the results were Cruzain inh noDet inconclusive and Cruzain Triton -1%.
COC(=O)N[C@@H](/C=C/c1ccccc1)[C@@H](C)[N+](=O)[O-] was read as Cruzain inh noDet 5% and Cruzain Triton 4%.
CCCCC(=O)Nc1ccc2c(c1)nc1n2CCSC1 was read as NS1 inh 8.9µM*, Cruzain inh noDet -15%, Cruzain Triton 3% and Flu NS1 inh -12.
For COc1cc(OC)cc(C(=O)NCCc2csc(-c3ccc(C(F)(F)F)cc3)n2)c1 the results were Cruzain inh noDet inconclusive and Cruzain Triton -14%.
Screening CCCCNC(=O)CC1Nc2cc(C)c(C)cc2NC1=O (configuration not stated) returned Cruzain inh noDet -2% and Cruzain Triton -7%.
For CC(C)OC(=O)/C(=C\c1ccc2c(c1)c1ccccc1n2C)NC(=O)c1ccccc1 the results were NS1 inh 10µM*, Cruzain inh noDet inconclusive, Cruzain Triton 0% and Flu NS1 inh 7.
O=C(Nc1cccc(-c2nc3cccnc3s2)c1)c1cccc(Br)c1 was read as Cruzain inh noDet 3% and Cruzain Triton -6%.
COc1ccc(COc2cc(-c3cccc(OC)c3)nc3ccc(NC(=O)c4ccc(N(C)C)cc4)cc23)cc1 was read as NS1 inh 10µM*, Cruzain inh noDet 6.3µM*, Cruzain Triton -2% and Flu NS1 inh inconclusive.
For CC1CCN(C(=O)c2ccc(N(C)S(C)(=O)=O)cc2)CC1 the results were NS1 inh 1%, Cruzain inh noDet 13% and Cruzain Triton 7%.
Screening NCC1O[C@@H](O[C@@H]2C(O)[C@H](O[C@H]3OC(CO)C(O)C(N)C3O)[C@@H](N)C[C@H]2N)C(N)C(O)C1O (some centres not stated) returned Cruzain inh noDet 1% and Cruzain Triton 3%.
O=C(N/N=C/c1c[nH]c2ccccc12)c1cccc([N+](=O)[O-])c1 was read as NS1 inh 14%, Cruzain inh noDet 1% and Cruzain Triton -12%.
For N#C/C(=C/c1cn(CC(=O)O)c2ccccc12)C(=O)Nc1ccccc1 the results were NS1 inh 0%.
`COc1ccc(CNC(=O)C2CCN(S(=O)(=O)N3CCCC3)CC2)c(OC)c1` gave NS1 inh inconclusive and Flu NS1 inh -23.
N#CC1=C(S)N=C(N)C(c2nc(-c3ccccc3)cs2)C12CCCCC2 (configuration not stated) was read as NS1 inh 11µM*, Cruzain inh noDet 0%, Cruzain Triton 0% and Flu NS1 inh 18.
Screening COC(=O)/C(Cc1cc(Br)c(OC)c(Br)c1O)=N/O returned Cruzain inh noDet 1% and Cruzain Triton 0%.
CCN1CCN(CCCNC(=O)C2CCCN(c3nnc(-n4cccc4)s3)C2)CC1 (configuration not stated) was read as NS1 inh 5µM*, Cruzain inh noDet 4%, Cruzain Triton -2% and Flu NS1 inh -21.
`CCCCNC(=O)CN(c1cc(C(F)(F)F)ccc1Cl)S(C)(=O)=O` gave NS1 inh 1µM*, Cruzain inh noDet 3%, Cruzain Triton -3%, Flu NS1 inh -4 and PR8 titer 8.

Assay outcomes deposited in PubChem BioAssay by National Center for Advancing Translational Sciences (NCATS).
